Data from PMC12136788.
Numbering of substitutions follows the chain as printed. Over roughly 24,000 sequences, “enrichment r” has its median near 0.99; the highest 2% begin near 3.7. Shown is part of a subset that was picked to be rich in the highest values.

T1: UNK ZnF1-3 (human, UniProt Q9C0B0 31-174)
T1 sequence: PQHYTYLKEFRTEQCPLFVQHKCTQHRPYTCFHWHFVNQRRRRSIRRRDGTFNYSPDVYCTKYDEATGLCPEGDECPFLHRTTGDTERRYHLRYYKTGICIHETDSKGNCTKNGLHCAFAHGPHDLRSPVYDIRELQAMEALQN

B1: chr14:23562722:23562723:-_ENSG00000100813_ENST00000605057|hu_mus|FALSE|FALSE (ssRNA)
RNA: GGGAGUUCUACAGUCCGACGAUCUGGCUCAUUUCCUCCCCGAUCUGUGAAUUUGGCUGGAAUGCAGCAUGGGGUGUUGAGUGUUUUUGUAAAUUUUCUAGCAUUAGAGCCCCUUUGAGCCGCUUGACCAGGGCACUCUUCUGCCAACAGAGGAUUGAGCAUCA
B2: 107524198_107526941_663_CDS_ENSMUSG00000028613_ENSMUST00000106731|mouse|control|control (ssRNA)
RNA: GGGAGUUCUACAGUCCGACGAUCGGGAUGAGGCGCGAGUAGUCCCGCUUCACCAGGUCUAUCCUCCGCACCUCGUGUCGGUUCGUGAAGAUCAGAGAUGGGCUCUUGCCGGCUACAGCUUUGCAGUUCUUGGUCAGUGUAUCCCAACAGAGGAUUGAGCAUCA
B3: chr11:72497679:72497680:+_ENSMUSG00000020794_ENSMUST00000021148|mus_mus|motif|central (ssRNA)
RNA: GGGAGUUCUACAGUCCGACGAUCUAUUGCUACAUCCAAUCCAAGAGAUGGGUGAAUCAUAGUACAAAAAGGACAAAGCACCGGGUGAUGACCCCUCCUCUGAAGUCAUCGUGAAAAACUCAAGUAAUUUACUAGUAUUUCAGUCAACAGAGGAUUGAGCAUCA
B4: chr10:35314101:35314102:-_ENSG00000108094_ENST00000537177|hu_mus|motif|central (ssRNA)
RNA: GGGAGUUCUACAGUCCGACGAUCUUCACCUGUACAGAGAUAAUGCAACCAUGUCAGCUUCCGUCCACUGAAAUGCUGGCGGUAAAACAAUUCAAACAUCUGUACACUUUUCUCUAGCUCUUGGGGAAUUGCAAAUGUAGAUGACAACAGAGGAUUGAGCAUCA
B5: chrX:153994619:153994620:+_ENSG00000130826_ENST00000369550|hu_mus|FALSE|FALSE (ssRNA)
RNA: GGGAGUUCUACAGUCCGACGAUCUCCAACAUACUCUUUGCCUGCACUCUGUUGUGAUUUCACCAAACGAGUGGCUCGUUCAAUGCACACAAUUAAACAACCAGUCACUUUGGGAUCUAGUGUGCCACUGUGGCCAGUCUUCUCCAACAGAGGAUUGAGCAUCA
B6: chr5:180275300:180275301:-_ENSG00000196670_ENST00000512132|hu_hu|FALSE|FALSE (ssRNA)
RNA: GGGAGUUCUACAGUCCGACGAUCUCAUCAUCACUGCCCCCUCCCAAACCAAUUACAUCAAGUUUAUACUUAAAGACCACUAAUAUUAAAUAAAUUUAUAUUCCCUGAAACCUAUCCUCCCUGAAUUUGCCUGUUGGAGGCCCUCAACAGAGGAUUGAGCAUCA
B7: chr2:203071915:203071916:-_ENSG00000116030_ENST00000392246|hu_hu|motif|central (ssRNA)
RNA: GGGAGUUCUACAGUCCGACGAUCCAAAGAGAUGGGGUGCCAGUUUUCAAUUCCGUUUUGAACACCACAUUACAAAAGAACGGUUUUUAAAAAUAAAAAAGGAUUGAGGGAAAAGAAAAAAAAUAAAAAGAAUAUCUAAACUGUCAACAGAGGAUUGAGCAUCA
B8: chr9:88635815:88635816:+_ENSG00000135040_ENST00000361671|hu_hu|FALSE|FALSE (ssRNA)
RNA: GGGAGUUCUACAGUCCGACGAUCUCCUCCUGCCAAUAACUUCAUAACCACAAAGUUGGGUUUGGCAACCUUUAAAAUUCUAUUAACCUCAUGGUCCGGGUUAGGAAUAUUUUCCAAUAUCAUUUUUGCCUGUUGAAAGUGCUUCAACAGAGGAUUGAGCAUCA
B9: chr18:43482294:43482295:-_ENSMUSG00000024501_ENSMUST00000121805|mus_mus|FALSE|FALSE (ssRNA)
RNA: GGGAGUUCUACAGUCCGACGAUCUGACAGAGUUUUGCCUAGCAUUUGAGAGGCCCUGGACUCAAUUGUCCAGCUCUACAAAAUGAAAUAAACAGAAAUUCCCCACCUCAAAAAAAAAAAACAACAACAACAACAACAAAAAACCAACAGAGGAUUGAGCAUCA
B10: chr2:203071915:203071916:-_ENSG00000116030_ENST00000392246|hu_hu|FALSE|FALSE (ssRNA)
RNA: B7 RNA with G81U, G82A
B11: chr2:203071830:203071831:-_ENSG00000116030_ENST00000392246|hu_hu|FALSE|FALSE (ssRNA)
RNA: GGGAGUUCUACAGUCCGACGAUCAGGGGACUGAGGCUUGAUCACCAAAAAUCAGCACAAUGAAAACAAACAAUAAUGAAUAAUGAGCACUAGAAUUCAAAUUACCAGAUGUUUCAAAGAGAUGGGGUGCCAGUUUUCAAUUCCCAACAGAGGAUUGAGCAUCA
B12: chr7:17500836:17500837:-_ENSMUSG00000019370_ENSMUST00000019514|mus_mus|FALSE|FALSE (ssRNA)
RNA: GGGAGUUCUACAGUCCGACGAUCUGAACUGAACACAAUAUUGCCCGGUUUGUUUGUUUGUUUAAAAAAAAAAAAAAAAAAGGAAAAACAAAAAACCAAAAUAAAACCCCGAAACAUUCCGCAAAGUCCACAGCCUCACGCCUACAACAGAGGAUUGAGCAUCA
B13: chr10:22825647:22825648:-_ENSG00000150867_ENST00000376573|hu_hu|FALSE|FALSE (ssRNA)
RNA: GGGAGUUCUACAGUCCGACGAUCUCAUCAUUAUUAUCUUCAUUAUUCUGAAUACUGUCUCACAUCUUUCAACUCCAAAAAAAAAAAAAAAAAAAAAAAACUGAUCCACAGUUUGUUGUGUGAUGCCAACACGGUGCCUGACAUCAACAGAGGAUUGAGCAUCA
B14: chr19:60013232:60013233:-_ENSMUSG00000040022_ENSMUST00000171986|mus_hu|FALSE|FALSE (ssRNA)
RNA: GGGAGUUCUACAGUCCGACGAUCCUUAUCUUUUAACUUUGCAAAAGGAGAUCUGGUUUUGUCCUUCAUUGAUAAGUCAAACAUACUUGCGGUCAUAUUGUUCCUCAUAAACUGAAUAUUGACCUUUAUCUCACCCCUGUUUUUCAACAGAGGAUUGAGCAUCA

target: T1, UNK ZnF1-3; experiment: nsRBNS (natural sequence RNA bind-n-seq); RBNS binding buffer (assumed for nsRBNS): 25 mM Tris pH 7.5, 150 mM KCl, 3 mM MgCl2, 0.01% Triton X-100, 500 ug/ml BSA, 20 U/ml SUPERase-In, 4 C; UNK is unkempt and MSI1 is Musashi-1; names of the RNAs are library labels; protein concentration not given here; high values mean tight binding

Row | Binder | binding signal
1 | B1 | 0.906 enrichment R
2 | B2 | 0.464 enrichment R
3 | B3 | 0.978 enrichment R
4 | B4 | 0.886 enrichment R
5 | B5 | 0.751 enrichment R
6 | B6 | 3.55 enrichment R
7 | B7 | 20.1 enrichment R
8 | B8 | 1.04 enrichment R
9 | B9 | 3.06 enrichment R
10 | B10 | 32.1 enrichment R
11 | B11 | 3.55 enrichment R
12 | B12 | 6.58 enrichment R
13 | B13 | 5.07 enrichment R
14 | B14 | 0.548 enrichment R
